Bioassay records as filed in PubChem BioAssay.
KB-3-1 tox – kills parental KB-3-1 adenocarcinoma cells; actives 1.4% (n = 400,000); AID 1347075; Potency, µM (doses to about 46.1 µM), usual class: cytotoxic; KB-3-1 viability, CellTiter-Glo ATP luminescence, 72 h; note: % is set by controls: 0 for no effect and ±100 for the full control effect; nearly all actives have a fitted effect of over 60% in size
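Cytotoxicity measured as CellTiter-Glo luminescence after 72 h at 37 C. Compound titrations were pinned onto drug-naive KB-3-1 parental adenocarcinoma cells grown in DMEM with 10% FBS, and normalized data fitted to concentration-response curves.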
MCF10A rereplic – DNA re-replication induction in MCF 10a cells; MCF 10A DNA re-replication, Hoechst nuclear intensity, 48 h; Potency, µM (titrated, usually from 46.1 µM), inactives show at the highest dose activity, positive = re-replication, most hits filed as activators; actives 2.9% (n = 350,000); AID 624296; note: % of control where 0% means no effect; nearly all actives have a fitted effect of over 50% in size
HT1080 IDH1KD tx – kills HT-1080 cells with IDH1 knockdown; HT-1080 IDH1 knockdown viability, ATP luminescence, 48 h; Potency, µM (highest dose often 46.1 µM), for inactives: at the highest dose activity, negative = toxicity, hits mostly cytotoxic; actives 2% (n = 360,000);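 note: 0% = DMSO wells and -100% = cell-free medium wells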
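HT-1080-IDH1KD cells (IDH1 knocked down), 750/well in RPMI with 5% FBS, treated with compound 48 h at 37 degrees C. Viability by CellTiter-Glo luminescence, normalised to DMSO and no-cell wells; concentration-response curves classed.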
KB-V1 cytotox – KB-V1 MDR subline cytotoxicity | Potency, µM (highest dose often 46.1 µM), usual class: cytotoxic | AID 1347076 | KB-V1 MDR cells viability, CellTiter-Glo, 72 h | actives 3.4% (n = 400,000); note: % is set by controls: 0 for no effect and ±100 for the full control effect; nearly all actives have a fitted effect of over 60% in size
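Compound-treated KB-V1 multidrug-resistant cells, 72 h, 37 degrees C; viability by CellTiter-Glo. Fitted qHTS curves give the values.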
SW480 rereplic – inducers of DNA re-replication in SW480 colon cancer cells; actives 1.8% (n = 340,000); SW480 DNA re-replication, Hoechst DNA content imaging, 48 h; Potency, µM (highest dose often 46.1 µM), for inactives: top-dose re-replication activation, actives largely listed as activators; note: % of control where 0% means no effect; nearly all actives have a fitted effect of over 55% in size
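SW480 cells exposed to compounds for 48 hr at 37 C, 5% CO2, then Hoechst-stained 40 min. Nuclear DNA content imaged by fluorescence scanning (405 nm excitation, 500-530 nm emission); re-replication scored as increased high-intensity nuclei.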
HT1080-NT tox – kills 2HG-producing HT-1080-NT fibrosarcoma cells | HT-1080-NT fibrosarcoma viability, CellTiter-Glo ATP luminescence, 48 h | Potency, µM (highest dose often 46.1 µM), for the others: at the top dose activity, negative = less viability, usual class: cytotoxic | actives 1.6% (n = 360,000) | AID 686970;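 note: NT is the 2HG producing partner of a matched IDH1 knockdown line; 0% = DMSO-treated cells and -100% = media-only wells without cells; nearly all actives have a fitted effect of over 55% in size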
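HT-1080-NT; 750 cells/well; 5% FBS RPMI; 48 h compound, 37 degrees C; CellTiter-Glo luminescence; curve fitting and curve-class assignment.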
The depositor's hits bear a star; i = inactive; u = inconclusive; x = not tested or not shown; [ ] = dose if it differs, or a comment. In the library only some 7.9% were active in any assay of this set; here they are far more common. Calls come from the whole dose curve; as a rule, active = well fitted curve in the direction sought with a large enough effect; inconclusive = small, poorly fitted or top-dose-only effect, or another doubt; inactive = no such curve, though single readings can be large; an effect the other way counts as inactive or inconclusive. Potency is the fitted concentration of half-maximal effect.

SMILES	KB-3-1 tox	MCF10A rereplic	HT1080 IDH1KD tx	KB-V1 cytotox	SW480 rereplic	HT1080-NT tox
O=C(Cn1cnc2sc(-c3ccccc3)cc2c1=O)NCc1ccco1	18µM*	u	u	u	u	u
O=C(O)c1cc(N/N=C/C=C/c2ccccc2)ccc1Cl	i	21µM*	-6%	i	-8%	2%
Cc1c(NS(=O)(=O)c2ccc(N(C)C3CCCCC3)c([N+](=O)[O-])c2)c(=O)n(-c2ccccc2)n1C	u	-12%	-1%	15µM*	u	-4%
COC(=O)c1cc(Cl)c(NC(=O)/C=C/c2ccc(Cl)cc2Cl)cc1OC	i	2.1µM*	4%	i	1%	-3%
CC[n+]1c(/C=C/c2ccc(OC)c(OC)c2)ccc2ccccc21	i	18%	5%	i	-2%	11%
Cc1ccc(N2C(=O)N(CC(=O)c3cc(C)ccc3C)C(=O)C2C)cc1 (centres undefined)	u	u	10%	16µM*	15%	-3%
Cc1ccc(O)c(NC(=S)NC(=O)/C=C/c2ccccc2)c1	i	0%	6%	u	-8%	6%
Cc1[nH]nc2c1C(c1ccc(F)cc1)C(C#N)=C(N)O2 (centres undefined)	i	0%	16%	u	-1%	-1%
CC1OC(CC(=O)O)CC2=C1C(=O)c1c(O)cccc1C2=O (centres undefined)	3.7µM*	u	0.26µM*	2.9µM*	u	1.3µM*
N#Cc1c(-c2ccc(Cl)cc2)c2c([nH]c1=O)-c1ccccc1OC2	i	1.8µM*	4%	i	5.8µM*	1%
CCOc1ccc(S(=O)(=O)Nc2cccc(N(C)S(C)(=O)=O)c2)cc1	i	2%	-4%	i	-4%	-4%
CCOc1ccc(CC2c3cc(OCC)c(OCC)cc3CCN2C(=O)c2cc(OC)c(OC)c(OC)c2)cc1OCC (centres undefined)	i	u	5%	u	9%	-5%
CNc1nc(-c2ccc3c(c2)CCN3C(=O)c2cccc(F)c2)cs1	15µM*	26%	u	i	15µM*	u
COc1ccc(NC(=S)NCCCc2ccccc2)cc1	i	-1%	0%	i	18µM*	7%
Cc1cccc(C)c1NC(=O)CCCSc1nc2ccccc2s1	i	u	1%	i	0%	0%
CC(=O)Nc1cc(NC(C)=O)cc(C(=O)OCC(=O)N2CC(C)OC(C)C2)c1 (centres undefined)	i	2%	13%	i	-1%	21%
O=[N+]([O-])c1cccc(-c2nnc3n2CCCCC3)c1	i	-12%	16%	u	-16%	21%
CCOc1cc(CNc2ccc(N3CCCC3)cc2)cc(Cl)c1OC	u	u	u	u	16µM*	u
CC(C)c1ccc(C(=O)N2CCCC(c3cc(C(=O)Nc4ccccc4Cl)no3)C2)cc1 (centres undefined)	18µM*	x	1%	u	x	22%
CCOc1cccc(-c2nnc3sc(COc4ccc(C)cc4)nn23)c1	i	9%	12%	i	0%	14%
CN(C)c1ccc(NC(=O)Nc2ccc3c(c2)nnn3C)cc1	i	-5%	4%	i	-3%	25%
CCN1CCN(c2ccc(S(=O)(=O)N3CCCCC3)cc2NC(=O)c2ccc(C)c(C)c2)CC1	i	0%	-21%	i	1%	-28%
NC(=O)C1CCN(C(=O)NC2CC(=O)N(c3ccc4c(c3)OCCO4)C2)CC1 (centres undefined)	u	-1%	-4%	i	-7%	0%
CCOCCCNC(=O)c1cc2c(=O)n(CC)c3ccccc3c2s1	u	23µM*	-29%	i	u	u
O=C(CCl)Nc1cc(S(=O)(=O)N2CCCCCC2)ccc1Cl	13µM*	u	u	12µM*	u	23µM*
SMILES	KB-3-1 tox	MCF10A rereplic	HT1080 IDH1KD tx	KB-V1 cytotox	SW480 rereplic	HT1080-NT tox
COc1ccccc1C(=O)NNC(=S)NC(=O)c1sc2ccccc2c1Cl	i	u	u	i	u	-26%
O=C(O)/C=C/C(=O)N1CCN(Cc2ccc3c(c2)OCO3)CC1	i	-2%	0%	i	-6%	-2%
COc1cccc(N/C(SCc2ccccc2C)=C(/C#N)C(=O)NCc2cccs2)c1	i	10%	-17%	5.2µM*	-23%	-14%
CCc1nnc(NC(=O)c2ccc(S(C)(=O)=O)cc2)s1	i	u	-1%	i	u	1%
Cn1c(SCc2nc3ccccc3c(=O)[nH]2)nc2ccccc21	i	-27%	-9%	u	2%	-2%
COC(=O)Cc1c(C)c2ccc(O)c(CN3CCCC(C)C3)c2oc1=O (centres undefined)	i	13%	1%	i	u	2%
CCOc1cccc(CNc2ccc(O)cc2)c1OCc1ccc(Cl)cc1Cl	i	u	21µM*	i	u	u
O=C1C=C(N2CCN(c3ccccn3)CC2)C(=O)c2c(O)ccc(O)c21	u	28%	-27%	15µM*	u	-6%
O=C(c1c[nH]c(C(=O)C(Cl)(Cl)Cl)c1)c1ccc(F)cc1Cl	i	9%	26µM*	i	26%	-13%
OCCN1CCN(CC#CCn2c3ccccc3c3ccccc32)CC1	i	26%	u	i	3%	21µM*
COc1ccc(C)cc1N(C(=O)c1ccccc1)c1nc2ccccc2s1	i	11%	-10%	i	10%	-11%
COc1nc(Nc2cccc(C)c2)nc(N2CCCCC2)n1	i	u	18%	u	5%	3%
CCCCc1c(-c2ccccc2OC)ncn1CCc1cccc(OC)c1	u	x	16µM*	12µM*	x	18µM*
Cc1ccccc1C(=O)Oc1ccccc1N1C(=O)C2CC=CCC2C1=O (centres undefined)	i	3%	5%	i	-11%	9%
CCCCCC(=O)N1C[C@H](O)[C@@H](n2cc(C3CC3)nn2)C[C@@H]1c1ccc(OC)cc1	i	x	-2%	i	x	-10%
CC(/C=C1\SC(=S)N(CCC(=O)Nc2ccccc2O)C1=O)=C\c1ccccc1	i	-4%	2%	i	10%	1%
COc1ccc(OCCSc2nnc3sc4ccccc4n23)cc1	i	6.5µM*	-5%	u	u	0%
